Source: PubChem
3T3 cytotox: NIH 3T3 cell cytotoxicity | NIH 3T3 viability, CellTiter-Glo ATP luminescence, 48-72 h | Potency, µM (top dose mostly 96.7 µM), without a hit: at the top dose activity change, negative = cytotoxicity, hits mostly inhibitors | 94,000 tested, 4.3% active; also: nearly all actives have a fitted effect of over 55% in size
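ATP-dependent luminescence (CellTiter-Glo) served as the viability signal for NIH 3T3 cells treated with compound for 48 or 72 hr at 37 °C.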
HEK293 tox: cytotoxic compounds in HEK 293 cells | HEK 293 viability, ATP luminescence (CellTiter-Glo), 48-72 h | Potency, µM (series often up to 115 µM), inactives show top-dose activity change, negative = cytotoxicity, most hits filed as inhibitors | 94,000 tested, 6.6% active; also: nearly all actives have a fitted effect of over 60% in size
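Pintool-delivered compounds were incubated with HEK 293 cells (250 cells/well) at 37 degree Celsius for 48 or 72 hr. ATP-dependent luminescence (CellTiter-Glo) then reported remaining viable cells.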
Luciferase inh: Photinus pyralis luciferase inhibition; P08659; purified P. pyralis luciferase, luminescence, biochemical; 76,000 tested, 2.5% active; Potency, µM (titrated, usually from 115 µM), usual class: inhibitors; also: nearly all actives have a fitted effect of over 65% in size
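Inhibitors were tested against purified firefly luciferase in a biochemical, low-substrate format (both substrates at 10uM) and luminescence measured with a CCD imager.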
GPT2 inhibitor: inhibitors of human GPT2 alanine aminotransferase. Recombinant GPT2, coupled pyruvate oxidase/HRP Amplex Red fluorescence. Potency, µM (series often up to 57.7 µM), without a hit: at the top dose activity change, negative = inhibition, usual class: inhibitors. 100,000 tested, 0.25% active. AID 1671188; also: nearly all actives have a fitted effect of over 60% in size
Target sequence (Q8TD30 whole entry, looked up): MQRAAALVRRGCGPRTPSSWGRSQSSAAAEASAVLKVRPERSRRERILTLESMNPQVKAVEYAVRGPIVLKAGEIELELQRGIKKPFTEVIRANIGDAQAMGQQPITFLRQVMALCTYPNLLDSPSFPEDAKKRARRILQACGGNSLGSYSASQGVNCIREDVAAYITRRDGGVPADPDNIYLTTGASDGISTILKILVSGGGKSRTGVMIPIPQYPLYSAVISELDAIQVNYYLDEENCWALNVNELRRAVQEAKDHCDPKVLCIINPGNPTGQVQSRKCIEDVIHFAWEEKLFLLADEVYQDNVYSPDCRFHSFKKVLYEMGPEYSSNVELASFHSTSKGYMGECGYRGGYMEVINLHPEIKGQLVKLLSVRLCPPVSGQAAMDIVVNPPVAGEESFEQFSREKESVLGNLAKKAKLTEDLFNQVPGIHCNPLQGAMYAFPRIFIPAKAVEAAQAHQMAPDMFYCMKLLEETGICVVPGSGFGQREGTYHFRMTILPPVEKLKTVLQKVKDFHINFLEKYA
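GPT2 10ng/uL, a-KG 250uM, L-Ala 2mM, HEPES pH7.5 + 0.0001% Tween; 30 min RT. Then Amplex mix (PO/HRP/ThPP), 30 min RT dark, fluorescence. AOA 50uM used as positive control.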
NPR1 antag: antagonists of human natriuretic peptide receptor Npr1; 76,000 tested, 1.6% active; Potency, µM (titrated, usually from 46.3 µM), for the others: at the highest dose activity change, negative = inhibition, most hits filed as inhibitors; HEK293 hNpr1 GloSensor cGMP, ANP-stimulated luminescence; P16066; AID 1347048; calls by dose curve; also: nearly all actives have a fitted effect of over 60% in size
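HEK293 cells stably expressing human Npr1 and cGMP GloSensor pGS-40F, loaded 2 h with 2% GloSensor reagent, given compound 30 min at room temperature. Luminescence read before and 20 min after 0.1 nM hNppA.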
* hit, by the source's call; i = inactive; ? = inconclusive; . = no result given; [ ] = another dose, or the depositor's remark. Compounds with a hit are over-represented: about 10% of the library has one in this group of screens. Unless noted, calls follow the shape of the dose curve; as a rule, active = well fitted curve in the direction sought with a large enough effect; inconclusive = small, poorly fitted or top-dose-only effect, or another doubt; inactive = no such curve, though single readings can be large; an effect the other way counts as inactive or inconclusive. % is scaled to controls: 0 for no effect and ±100 for the full control effect; potency is read from the fitted curve at half-maximal effect.

SMILES | 3T3 cytotox | HEK293 tox | Luciferase inh | GPT2 inhibitor | NPR1 antag
Cc1cc(C)cc(-c2ccc(CN3CCCC(NC(=O)C(C)C)C3)cc2)c1 (stereo not given) | -22% | -35% | . | i | .
Cn1cc([C@@H](NC(=O)CN2CCOc3ccccc3C2)C2CC(O)C2)cn1 (stereo not given in full) | 0% | -1% | i | i | 1%
COCCNC(=O)Cc1ccc(N(Cc2ccccc2)C(=O)c2ccco2)cc1 | -4% | -1% | i | i | 7%
COc1ccc(-c2ccc3nc(-c4ccccc4Cl)oc3c2)c(OC)c1OC | ? | ? | ? | 2% | 1%
Cn1ncc2c(C(=O)NCCCl)cc(-c3ccccc3C(F)(F)F)nc21 | -23% | -5% | . | . | .
Cc1noc2c(N3CCN(Cc4ccccc4)CC3)cc(-c3ccsc3)nc12 | ? | 56µM* | i | 2%[88.5 µM] | -27%[70.6 µM]
CCOC(=O)C1c2c(OC)ccc3c2C(=CC(C)(C)CO3)CN1Cc1ccccc1 (stereo not given) | ? | 45µM* | . | . | .
Cc1ccc(CN2C[C@@H]3C[C@H]2C(=O)N(CC2CC2)c2ccccc2O3)cc1 | 100µM* | 100µM* | i | -17%[88.5 µM] | -18%[70.6 µM]
CCc1ccc(C(=O)N2CCCN(c3nnc4ccccn34)CC2)cc1 | -19% | -11% | i | i | 5%
COCCN1C(=O)[C@@H]2C[C@@H](CN2Cc2ccc3ccccc3n2)Oc2ccccc21 | 100µM* | ? | ? | -18%[88.5 µM] | -16%[70.6 µM]
O=C(COc1cccc(-n2cnnc2)c1)NC1CCCc2c1[nH]c1ccccc21 (stereo not given) | ? | ? | i | i | 0%
CCc1nc2c(c(-c3ccc(Cl)cc3)n1)CN(Cc1ccccc1)CC2 | 10µM* | 18µM* | i | 1% | -8%
O=C(NCC(=O)N1CCCC1)Nc1ccc2ccccc2c1 | . | . | . | i | .
COc1ccc(-c2ccc3c(n2)CN(Cc2ccccc2)C(=O)CO3)cc1F | 79µM* | 79µM* | i | -16%[88.5 µM] | -17%[70.6 µM]
COc1cccc(CN2C[C@@H](CO)[C@H](c3ccncc3)C2)c1OC | -19% | 89µM* | i | i | 3%
Nc1nc2ccc(OC(F)(F)F)cc2s1 | . | . | . | -12% | .
CCS(=O)(=O)c1ncc(CN(C)Cc2ccc3nonc3c2)n1CCc1ccccc1 | -21% | 22µM* | i | -5% | -1%
O=C1c2cnc(-c3ccccc3C(F)(F)F)nc2OCCN1Cc1ccccc1 | -29%[138 µM] | ? | i | -12%[88.5 µM] | -1%[70.6 µM]
COc1cc(/C=C/C(=O)NCCn2c(C(F)(F)F)cc3ccccc32)cc(OC)c1OC | . | . | . | -7% | .
O=C(NCc1cccc(C(F)(F)F)c1)c1ccc2nnc(-c3ccc(Cl)cc3)n2c1 | 40µM* | 45µM* | . | -14% | .
CN(C)CCCCC(=O)Nc1ccc(NC(=S)NC(=O)c2ccc(C(C)(C)C)cc2)cc1 | . | . | . | i | .
COc1ccc(NC(=O)c2ccc3c(c2)C2(CCN(C)C2)CN3Cc2ccccc2)cc1 (stereo not given) | 50µM* | 71µM* | i | i | -4%[70.6 µM]
COCC1CN(C(C)=O)CC12CCN(Cc1cccc(Br)c1)CC2 (stereo not given) | -18% | 79µM* | i | i | -19%
CC(C)CN(CC(C)C)C[C@H]1O[C@H](Cc2cc(COc3ccccc3)on2)CC[C@@H]1O | 100µM* | 100µM* | i | -13%[88.5 µM] | 5%[70.6 µM]
CCN1C(=O)CCc2cc(NC(=O)c3ccc(OC)cc3C)ccc21 | ? | 71µM* | 25µM* | 5% | -2%
O=C(NCc1nnc2n1C(C(=O)NCc1ccc(F)cc1)CC2)c1ccccc1 (stereo not given) | 5% | -2% | . | 0% | .
Cc1ccc2oc(=O)n(CCC(=O)N[C@@H]3COCC[C@@H]3OCC3CC3)c2c1 | -11% | -2% | i | i | -2%
